SMN2 splice up: SMN2 splice variant enhancement | HEK293 SMN2-luciferase splicing reporter, luminescence, 30-36 h | actives 2.8% (n = 210,000) | Potency, µM (series often up to 46.1 µM), usual class: activators | AID 1458; note: nearly all actives have a fitted effect of over 55% in size
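HEK293 cells carry an SMN2 minigene-luciferase reporter in which exon 7 inclusion puts luciferase in frame. Cells were seeded at 2000 cells/well, attached for 10-12 hours, then exposed to compounds for 30-36 hours at 37C before ONE-Glo luminescence.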
ELG1 genotoxic: genotoxicity induction in ELG1-luciferase HEK293T cells | AID 504466 | actives 1.3% (n = 330,000) | Potency, µM (doses to about 46 µM), usual class: activators | HEK293T ELG1-luciferase reporter, luminescence, 16 h; note: nearly all actives have a fitted effect of over 60% in size
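Luminescence read-out: rising ELG1-luciferase signal, reflecting elevated ELG1 protein under genetic stress, flags genotoxic compounds. Cells were treated for 16 hr at 37 °C before ONE-Glo detection.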
Rab9 promoter act: activates the Rab9 promoter. actives 2.8% (n = 320,000). Huh7 Rab9 promoter-luciferase reporter, luminescence, 24 h. Potency, µM (titrated, usually from 9.22 µM), actives largely listed as activators; note: nearly all actives have a fitted effect of over 60% in size
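Cell-based reporter: Huh7 stable for Rab9 promoter-driven luciferase, plated in reduced-serum medium with 10% FBS at 1500 cells/well, compound-treated 24 h at 37 °C, luminescence read after 10 min reagent.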
FLuc modulator: inhibits or activates purified firefly luciferase, miR-21 counter-screen; P08659; purified FLuc, Km substrates, luminescence inhibition; Potency, µM (titrated, usually from 57.5 µM), most hits filed as inhibitors; actives 6.9% (n = 360,000); note: nearly all actives have a fitted effect of over 55% in size
Target sequence (P08659 whole entry, looked up): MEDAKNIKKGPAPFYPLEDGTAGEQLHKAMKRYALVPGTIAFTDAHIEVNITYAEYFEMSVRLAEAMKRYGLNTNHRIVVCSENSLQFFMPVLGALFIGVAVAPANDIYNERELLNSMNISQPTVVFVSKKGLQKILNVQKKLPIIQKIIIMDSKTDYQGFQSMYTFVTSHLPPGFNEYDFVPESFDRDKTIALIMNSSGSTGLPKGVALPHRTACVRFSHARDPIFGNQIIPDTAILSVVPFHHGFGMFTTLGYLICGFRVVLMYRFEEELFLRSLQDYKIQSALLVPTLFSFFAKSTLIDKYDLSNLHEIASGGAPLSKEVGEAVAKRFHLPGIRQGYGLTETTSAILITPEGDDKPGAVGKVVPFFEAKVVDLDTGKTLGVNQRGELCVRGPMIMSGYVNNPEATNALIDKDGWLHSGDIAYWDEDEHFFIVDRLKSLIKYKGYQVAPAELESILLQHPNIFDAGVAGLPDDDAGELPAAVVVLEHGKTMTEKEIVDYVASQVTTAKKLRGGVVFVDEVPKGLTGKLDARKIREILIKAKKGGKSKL
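Purified P. pyralis luciferase (10nM final) with 10uM D-luciferin and 10uM ATP (Km levels) in 50mM Tris acetate pH 7.5, 10mM Mg acetate, 0.01% Tween-20, 0.05% BSA; qHTS 6-point titration, ~60 µM downward; luminescence read.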
NPC1 promoter act: activators of NPC1 promoter. Huh7 NPC1 promoter luciferase reporter, 24 h. Potency, µM (series often up to 9.22 µM), most hits filed as activators. actives 2.4% (n = 320,000). AID 485313; note: nearly all actives have a fitted effect of over 60% in size
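Luciferase expression driven by the NPC1 promoter was measured in stably transfected Huh7 cells after a 24 h compound incubation, using a luciferase reagent and a luminescence read.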
ELG1 DNA repair: inhibitors of ELG1-dependent DNA repair in HEK293T cells. HEK293T ELG1-luciferase reporter, luminescence, 16 h; DNA damage induced by 5-fluorouridine. Potency, µM (top dose mostly 46.1 µM), hits mostly inhibitors. actives 2.3% (n = 330,000); note: nearly all actives have a fitted effect of over 55% in size
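Quantitative HTS, concentration-response format. 2,000 cells/well co-treated with 5-fluorouridine and compound, 16 hr in 5% CO2 at 37 °C; ONE-Glo luminescence read after 30 min.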
Hits are given with their value; n = inactive; u = inconclusive; x = no result shown; [ ] = remark or other dose. This is a sample that favours compounds with a hit; in the whole collection about 9.2% have one here. Calls come from the whole dose curve; as a rule, active = well fitted curve in the direction sought with a large enough effect; inconclusive = small, poorly fitted or top-dose-only effect, or another doubt; inactive = no such curve, though single readings can be large; an effect the other way counts as inactive or inconclusive.

SMILES | SMN2 splice up | ELG1 genotoxic | Rab9 promoter act | FLuc modulator | NPC1 promoter act | ELG1 DNA repair
Cc1ccc(N(C)S(=O)(=O)c2cccc(C(=O)Nc3nc4ccccc4[nH]3)c2)cc1 | n | n | n | n | n | 23µM
CC(C)(C)c1ccc(OCC(=O)Nc2ccc(-c3nc4cccnc4o3)cc2)cc1 | n | x | x | n | x | x
O=C(NNC(=O)c1ccccc1F)c1ccc(Cl)c(S(=O)(=O)N2CCOCC2)c1 | x | n | n | x | n | n
COc1ccc(NC(=O)n2ncc3c(C)cccc32)cc1OC | x | u | 3.16µM | 1.9µM | 2.24µM | u
O=C(NCCc1ccccn1)c1cc(-c2cccc3ccccc23)nc2ccccc12 | n | n | n | n | n | 23µM
Cc1ccc(C(=O)O/N=C2\CCCc3ccccc32)cc1 | n | n | n | 0.17µM | n | n
CCc1ccc(-c2cc(C(=O)N/N=C/c3ccccn3)[nH]n2)cc1 | n | n | n | 7.57µM | n | n
CC(C)c1ccc(N=Cc2c(O)c3ccccc3oc2=O)cc1 | x | n | n | 0.379µM | n | u
CC(C)CCn1c(SCc2cccc(F)c2)nc2ccsc2c1=O | x | x | x | n | x | x
Cc1cc(C)cc(NC(=O)C2CCCN(c3cnccn3)C2)c1 (stereo not given) | n | x | x | n | x | x
C=CCNc1nc(Nc2ccc(-c3nc4ccccc4o3)cc2)nc(N2CCOCC2)n1 | n | n | n | n | n | 15µM
O=C(COc1ccc(Cl)cc1Cl)NN=C1CCCCC1 | n | n | n | 7.6µM | n | n
COc1ccc(-c2csc(NC3=NCCCCC3)n2)cc1 | n[1.84 µM] | n | u | 12µM | u | u
CC(=O)OCC(=O)Nc1ccc([N+](=O)[O-])cc1Cl | n | n | n | n | n | n
CCN(CC(=O)Nc1ccc2c(c1)OCCO2)C(=O)/C=C/c1ccc([N+](=O)[O-])cc1 | x | n | n | u | n | u
CCCN(CCC)c1nn2c(=O)c(C(=O)NCc3cccc(OC)c3)cnc2s1 | x | x | x | n | x | x
Cc1ccc(CN2CCSc3ccc(C(=O)N4CCN(c5cc(C)ccc5C)CC4)cc32)cc1 | n | x | x | n | x | x
Cc1nnc(NCCc2ccccc2)c2ccccc12 | x | 9.2µM | 1.4µM | 7.6µM | 1.6µM | u
CCOC(=O)Nc1nnc(-c2ccc(OC)cc2)s1 | n | u | u | 4.8µM | n | u
CCOC(=O)c1c(-c2ccc(C)cc2C)csc1NC(=O)c1ccccc1Cl | n | x | x | n | x | x
CCCCn1c(/C=C/c2ccco2)nc2ccccc21 | 16µM | n | n | 13µM | n | u
CCCSc1nc2c([nH]c3ccccc32)c(=O)n1C | x | x | x | n | x | x
COc1cc(C(=O)NC(=S)Nc2ccc(Cc3ccncc3)cc2)cc(OC)c1OC | x | n | n | n | n | 13µM
O=[N+]([O-])c1ccc(-c2nc(=S)c3c(o2)CCCC3)cc1 | n | n | n | u | n | u
Cc1cc(Cl)ccc1NC(=O)CN1C(=O)NC2(CCCc3ccccc32)C1=O (stereo not given) | x | n | n | n | n | n
SMILES | SMN2 splice up | ELG1 genotoxic | Rab9 promoter act | FLuc modulator | NPC1 promoter act | ELG1 DNA repair
CCOc1c(OC(C)=O)ccc(/C=C/c2ccc3cccc(OC)c3n2)c1[N+](=O)[O-] | u | n | n | 6µM | u | n
Cn1nc(-c2ccccc2F)c2cc(C(=O)NCc3ccc(Cl)cc3)sc21 | n | x | x | n | x | x
C=CCNc1ncnc2c1[nH]c1ccc(Cl)cc12 | n | u | n | 12µM | n | n
CCCC(=O)Nc1ccc(NC(=O)c2cccc(OC)c2)nc1 | u | n | 3.16µM | 12µM | u | u
CCOC(=O)c1cc(-c2ccccc2)nc2nc(N3CCCCC3)sc12 | n | n | n | n | n | u
COc1ccc(-c2csc3nc(-c4ccccc4)oc(=O)c23)cc1OC | n | u | n | n | n | n
O=C(CCCN1C(=O)/C(=C/c2cccs2)SC1=S)Nc1ccc(O)c(C(=O)O)c1 | x | n | n | u | n | n
CCCCCC(O)/C=C/C=O (stereo not given) | n | x | x | x | x | x
COc1ccc2c(Cl)c(C(=O)NN)sc2c1 | n | n | n | u | n | n
COc1ccc(-c2cc3ccc(O)c(CN4CCCCC4C)c3oc2=O)cc1OC (stereo not given) | x | x | x | n | x | x
O=C(Nc1ccc2ccccc2c1)c1ccc(Cl)cc1Cl | x | 2.06µM | 0.398µM | 0.338µM | 0.224µM | u
Cc1ccc(NC(=O)CN2C(=O)C(c3ccc(C)cc3)=NC23CCCCCC3)cc1 | n | x | x | n | x | x
O=C(CCCn1c(=O)c2sccc2n(Cc2ccc(F)cc2)c1=O)NCc1ccco1 | n | n | n | n | n | 21µM
O=C(NCc1ccc(Cl)cc1)C1CCC(=O)N(C2CCCCCC2)C1 (stereo not given) | x | n | n | n | n | n
O=C(Nc1cccc(Cl)c1)c1ccc2c(=O)n3c(nc2c1)CCCCC3 | u | u | 0.89µM | 3.4µM | 1.6µM | u
Cc1ccc(N/N=C/c2ccncc2)cc1 | x | u | 3.16µM | 12µM | u | u
COc1cccc(NC(=O)Nc2cccc(-c3cn4cccnc4n3)c2)c1 | n | x | x | 6.7µM | x | x
CCOc1ccc(N(CC(=O)N2CCN(Cc3ccccc3)CC2)S(C)(=O)=O)cc1 | x | n | n | n | n | n
COCCCNc1ncnc2c1cnn2-c1ccc(F)cc1 | x | x | x | 11µM | x | x
O=C(CSc1ncccc1C(=O)O)Nc1ccc2c(c1)OCCO2 | x | n | n | 11µM | n | n
O=C(NC(=O)c1ccccc1)Nc1ccc(Cl)cn1 | x | 1.5µM | 1µM | 2.1µM | 0.63µM | u
O=c1cc(-c2ccc(O)c(O)c2)oc2ccc3ccccc3c12 | x | 1.5µM | n | 2.4µM | u | u
Cc1noc(NS(=O)(=O)c2ccc(NC(=O)c3ccc(Br)o3)cc2)c1C | n | n | n | n | n | n
CCc1ccc(C(=O)COC(=O)c2n[nH]c3ccccc23)cc1 | n | n | 0.89µM | 3µM | 1.8µM | u
Cc1cc(C)cc(NC(=O)c2cc(C)nc3c2c(C)nn3-c2ccccc2)c1 | x | x | x | n | x | x
SMILES | SMN2 splice up | ELG1 genotoxic | Rab9 promoter act | FLuc modulator | NPC1 promoter act | ELG1 DNA repair
Cn1c(O)c(N=NC(=O)CNC(=O)c2ccccc2)c2ccccc21 | x | n | n | n | n | n
CCN(CC)CCOC(=O)c1cc(Cl)c(N)cc1OC | u | n | n | n | n | n
Cn1c2ccccc2c2nnc(SCC(=O)Nc3cccc(O)c3)nc21 | x | n | n | 6.7µM | n | n
O=C(COC(=O)C12CC3CC(CC(C3)C1)C2)Nc1ccc([N+](=O)[O-])cc1Cl | n | n | n | n | n | 20.6µM
Cn1/c(=N/NC(=O)c2ccccc2Br)sc2ccccc21 | u | u | 4µM | 15µM | u | u
C/C(=N\NC(=O)COc1ccc2ccccc2c1)c1cccs1 | x | n | n | u | n | n

Source: PubChem
